Test results published in PubChem BioAssay AID504834 (National Center for Advancing Translational Sciences (NCATS), 2011).
“And” between values parts separate entries of the source, which are not always exact repeats. Equal values may be shown once. In all, about 320,000 compounds went through this assay and about 22,000 (6.9%) were called active. Another 27% or so got no clear call; they are omitted. Calls come from the whole dose curve; as a rule, active = well fitted inhibition curve with a large enough effect; inconclusive = small, poorly fitted or top-dose-only effect, or another doubt; inactive = no such curve, though single readings can be large or run the other way. For the sample, actives were picked, then their nearest neighbours and some compounds at random.

experiment: Primary qHTS for delayed death inhibitors of the malarial parasite plastid, 96 hour incubation; conditions: P. falciparum luciferase reporter growth; series mostly up to 28.7 µM; activity change, negative = inhibition: at the top concentration
Excerpt: The goal of this screen is to discover new antimalarial compounds that act by inhibiting the development of the apicoplast in the malarial parasite Plasmodium falciparum. The biochemical processes that make this organelle essential for erythrocytic stage parasites are not well understood. However, antibiotics such as azithromycin and tetracycline, which target the apicoplast translational machinery, have a potent antimalarial effect.
We have developed a cell-based assay that measures parasite growth based on the expression of an integrated copy of a firefly luciferase reporter. To detect small molecules that cause this "delayed death" phenotype, erythrocytes infected with the luciferase-expressing parasites were incubated with compounds for either one or two generations, corresponding to 48 and 96 hours, respectively. Compounds that inhibit parasite growth in the second generation, but not the first, should be enriched in antimalarials that target the apicoplast. Growth inhibition is detected by a decrease in luciferase activity.
Assay Provider: David Fidock and Eric Ekland, Columbia University
Keywords: NIH Roadmap, MLPCN, MLI, MLSMR, qHTS, NCGC, qHTS, malaria, luciferase, viability
Four microliters of infected erythrocytes (2% hematocrit, 0.05% parasitemia final concentration) in culture medium were dispensed and the plates incubated for 96 hours at 37 C in 5% CO2. Two microliters of luciferase detection reagent was added and luminescence was detected by a ViewLux (PerkinElmer) reader.
% is set by controls: 0 for no effect and ±100 for the full control effect; potency is the fitted concentration of half-maximal effect.

SMILES | activity change, negative = inhibition | Potency
CC1(C)O[C@@H]2[C@H](O1)[C@@H](COS(=O)(=O)O)O[C@H]2n1cnc2c(=O)[nH]cnc21 | 34.3% (inactive) | 
O=C(Oc1ccc(F)cc1)N1CCOCC1 | 56.1% (inactive) | 
Cc1ccc(SCCC(=O)NCc2ccccn2)cc1 | -27.1% (inactive) | 
CCC(C)(C)n1nnnc1C(c1ccc(OC)c(OC)c1)N1CCN(C(=O)c2ccco2)CC1 (stereo not given) | -13.5% (inactive) | 
O=C(CCCCCn1c(=S)[nH]c2ccsc2c1=O)NC1CCCCC1 |  | 13.1 µM (active)
COc1cccc(N2C(=O)CC(N3CCN(S(=O)(=O)c4ccccc4)CC3)C2=O)c1 (stereo not given) | -19.2% (inactive) | 
COC(=O)c1ccc2c(=O)n(CCN3CCOCC3)c(SCC(=O)Nc3cccc(OC)c3)nc2c1 |  | 13.1 µM (active)
CN(CC(=O)NCc1ccc(Cl)cc1)S(=O)(=O)c1cccs1 | 22.6% (inactive) | 
CC1CCN(CC(=O)c2c[nH]c3ccccc23)CC1 | 52.6% (inactive) | 
COc1ccc(N2CCN(C(=O)CNS(=O)(=O)c3ccc(C)c(C)c3)CC2)cc1 | -44% [at 5.75 µM] (inactive) | 
CCOc1ccc2c(c1)c(=O)c(S(=O)(=O)c1ccc(C)cc1)cn2CC | 31.1% (inactive) | 
CSc1ccccc1NC(=O)C(C)N1C(=O)c2ccccc2S1(=O)=O (stereo not given) | 18.5% (inactive) | 
COc1ccc(C)cc1NC(=O)C(OC(=O)c1cccc(S(=O)(=O)N(C)c2ccccc2)c1)c1ccccc1 (stereo not given) | -11.6% (inactive) | 
COc1ccc(NC(=O)CCN2CCCC2)c(OC)c1 | -23.8% (inactive) | 
CN(CC1CCCN(CCc2cccc(C(F)(F)F)c2)C1)C(=O)c1ccc2nc[nH]c2c1 (stereo not given) | 15.5% (inactive) | 
CN(Cc1ccccc1)C(=O)c1ccc(NC2=NC3CS(=O)(=O)CC3S2)cc1 (stereo not given) | 5.53% (inactive) | 
Cc1ccc(NC(=O)CCCNC(=O)c2ccc(Cl)cc2)cc1S(=O)(=O)N1CCOCC1 | -23.3% (inactive) | 
Cn1nc(C(=O)OCC(=O)N(Cc2ccccc2)C(C)(C)C)c2ccccc2c1=O | 14.4% (inactive) | 
O=C(CCCC(=O)N1CCN(c2cccc(Cl)c2)CC1)c1ccccc1 | 4.4% (inactive) | 
CC(NC(=O)C(C)(C)C)C(c1cccs1)N1CCN(Cc2ccccc2)CC1 (stereo not given) | -2.32% (inactive) | 
CCCCCn1c(SCCC(C)C)nc2c1c(=O)[nH]c(=O)n2C |  | 13.1 µM (active)
O=C(O)CCCC(=O)Nc1ccc(Oc2cccc(C(F)(F)F)c2)nc1 | -3.37% (inactive) | 
O=C1NC(=O)C(CCc2ccccn2)(Cc2cccc(Cl)c2Cl)C(=O)N1c1ccc(Br)cc1 (stereo not given) | 30.6% (inactive) | 
Cc1ccc(C(=O)N2CC(=O)Nc3ccccc32)o1 | 7.15% (inactive) | 
Cc1ccccc1NC(=O)CCNS(=O)(=O)c1ccc2[nH]c(=O)oc2c1 | -22.6% (inactive) | 
COc1ccc(-c2sc3ccc(OC)cc3c2C#Cc2ccccn2)cc1 |  | 2.33 µM (active)
Cc1cccc(N(Cc2ccccc2)C(=O)c2ccccc2F)c1 | -24.8% (inactive) | 

SMILES | activity change, negative = inhibition | Potency
CN(CCNC(=O)c1cc2c(-c3ccccc3F)nn(C)c2s1)C1CCCCC1 | 3.44% (inactive) | 
CCOC(=O)CN(Cc1ccc(OC)c(OC)c1)S(=O)(=O)c1ccc(OC)cc1 |  | 9.28 µM (active)
CN1CCN(c2ccc(CNS(=O)(=O)c3cccc(F)c3)cc2)CC1 | 22.5% (inactive) | 
O=C(CN1C(=O)S/C(=C\c2ccccc2Cl)C1=O)NC1C=CS(=O)(=O)C1 (stereo not given) | 3.43% (inactive) | 
COc1ccc(CNS(=O)(=O)c2cc(-c3cc(C)no3)ccc2C(C)C)cc1 | 21.3% (inactive) | 
O=C(Nc1ccncc1)c1ccc([N+](=O)[O-])cc1Cl | 38.2% (inactive) | 
Cc1ccc(NC(=O)CCCNC(=O)c2ccc(Cl)cc2)cc1S(=O)(=O)N1CCCCC1 | 29.9% (inactive) | 
Cc1[nH]n(-c2cccc(Cl)c2)c(=O)c1-c1ccc(Cl)cc1 |  | 0.415 µM (active)
CC1(C)CC2CC(C)(CN2c2ncnc3ccc(Br)cc23)C1 (stereo not given) |  | 16.5 µM (active)
COc1ccc(OC)c(NC(=O)c2ccc3c(c2)CCN3S(C)(=O)=O)c1 | 4.71% (inactive) | 
O=C(CN1CCCCCC1)Nc1ccc(S(=O)(=O)N2CCCCC2)cc1 | 4.97% (inactive) | 
COc1ccc(CCNc2nc(C)cc(C)n2)cc1OC | 0% (inactive) | 
O=[N+]([O-])c1cc(C(F)(F)F)ccc1NCCc1ccncc1 | 15.8% (inactive) | 
CCCCN(CCCC)CCC(O)c1cc2c(Cl)cc(Cl)cc2c2cc(C(F)(F)F)ccc12 (stereo not given) |  | 2.6 nM (active) and 2.9 nM (active)
COc1cc(CN2CCCC(C(=O)c3ccc(SC)cc3)C2)cc(Cl)c1O (stereo not given) | 0% (inactive) | 
COc1cccc(C(=O)NNC(=O)c2cccc(F)c2)c1 |  | 0.37 µM (active)
Cc1cc(Nc2ccc(C(=O)N3CCCCC3)cc2)c2cccc(C)c2n1 | 11.2% (inactive) | 
O=C(Nc1ccc(S(=O)(=O)Nc2nccs2)cc1)c1cc(=O)[nH]c2ccccc12 | 16.1% (inactive) | 
CCOC(=O)c1csc(NC(=O)Nc2cccc(OC)c2)n1 | 4.94% (inactive) | 
O=C(CSc1nc(=O)n2ccccc2n1)Nc1ccc2c(c1)OCCO2 | 14.3% (inactive) | 
COC(=O)CN1C(=O)[C@H]2[C@@H](C3CC3)N3C(=O)CN(Cc4ccc(-c5ccccc5)cc4)C(=O)[C@@]3(Cc3ccccc3)[C@H]2C1=O | 40.9% (inactive) | 
CSC1=N/C(=C\C=C\c2cccs2)C(=O)S1 |  | 5.22 µM (active)
O=C(CSc1ncnc2c1oc1ccccc12)NC1CCCC1 | 20.1% (inactive) | 
CCCC1=Nc2cc(C(=O)NCc3ccco3)ccc2Sc2ccccc21 |  | 2.94 µM (active)
O=C(C1=C[C@H](c2coc3ccccc3c2=O)C[C@H](OCc2ccc(CO)cc2)O1)N1CCOCC1 | -21.6% (inactive) | 
COc1cccc(/C=C2\Sc3ccc(C(=O)NCC4CCCO4)cc3N(C)C2=O)c1 (stereo not given) | 11.3% (inactive) | 
CCN(CC(=O)Nc1ccc(NC(C)=O)cc1)C(=O)C1CC(=O)N(Cc2ccc(C)cc2)C1 (stereo not given) | -14.4% (inactive) | 

SMILES | activity change, negative = inhibition | Potency
COC(=O)c1ccc(CNC(=O)C2CCC(=O)N(Cc3ccccn3)C2)cc1 (stereo not given) | 238% (inactive) | 
O=C(c1ccco1)N1CCN(C(=O)C2CC(c3ccc(Cl)c(Cl)c3)=NO2)CC1 (stereo not given) |  | 5.86 µM (active)
CCOC(=O)C1=C(C)N=c2s/c(=C\C(=O)OC)c(=O)n2C1c1ccc(OC)cc1 (stereo not given) | -23.7% (inactive) | 
O=C(COC(=O)c1ccc(O)cc1O)NNC(=O)c1cccs1 | -15.8% (inactive) | 
O=C(NC1CCN(Cc2ccccc2)CC1)c1ccccc1F | 202% [at 5.75 µM] (inactive) | 
O=C(NCc1cccnc1)Nc1cccc(NC(=O)NCc2cccnc2)c1F | 12.5% (inactive) | 
Cc1cc(C(=O)OCC(=O)N2c3ccccc3NC(=O)C2(C)C)c(C)n1-c1ccccc1 | 0% (inactive) | 
COc1cc2nc(Cl)nc(NCCO)c2cc1OC | 1.36% (inactive) | 
Cc1nnc(NC(=O)/C=C/c2ccco2)s1 | 5.24% (inactive) | 
COc1ccc(/C=C/C(=O)NC(=S)NN2CCCCC2c2cccnc2)cc1 (stereo not given) |  | 13.1 µM (active)
CCOc1ccc2nc(NCCNS(=O)(=O)c3ccccc3)c(C#N)cc2c1 |  | 13.1 µM (active)
CCCOc1cccc(C(=O)NCCCNC(=O)c2cccnc2)c1 | 95.6% (inactive) | 
CCCCn1c(N)c(N(CCC(C)C)C(=O)c2ccc(COc3ccccc3)o2)c(=O)[nH]c1=O | -4.62% (inactive) | 
Cc1nn(CCOc2ccc(Br)cc2)c(C)c1[N+](=O)[O-] |  | 13.1 µM (active)
CCOC(=O)[C@H]1[C@H]2COc3cc(OC)ccc3[C@@H]2N2C(=O)N(c3ccc(Br)cc3)C(=O)[C@@]12C |  | 11.7 µM (active)
O=C(CSc1n[nH]c(-c2cccs2)n1)N1CCCCC1 | 26.9% (inactive) | 
NC(=O)N1CCCC1C(=O)Nc1ccc(Cl)c(Cl)c1 (stereo not given) | 9.43% (inactive) | 
Cc1nc2ccc(S(=O)(=O)N(C)CC(=O)NC(C)c3ccccc3)cc2s1 (stereo not given) | 25.8% (inactive) | 
N=c1c2c(-c3ccccc3)c(-c3ccccc3)n(Cc3ccccc3)c2ncn1CCCO |  | 4.65 µM (active)
c1ccc(-c2nccc(-c3ccc(-n4cnc5ccccc54)cc3)n2)nc1 |  | 4.15 µM (active)
O=C(O)c1cc(S(=O)(=O)Nc2ccc3cn[nH]c3c2)ccc1Br | 12.5% (inactive) | 
O=C(O)c1cnn2c(C(F)(F)F)cc(-c3ccccc3)nc12 | 0.482% (inactive) | 
OC(COc1cccc(OCC(O)CN2CCCC2)c1)CN1CCCC1 (stereo not given) | 20.7% (inactive) | 
CCCn1c(=O)c2c(C(F)(F)F)cc(-c3cccs3)nc2n(CCC)c1=O | -4.47% (inactive) | 
NC(=O)c1cc(S(=O)(=O)NCCCc2ccco2)cs1 | 23.8% (inactive) | 
COc1ccccc1C(=O)N1C(CC(=O)Nc2ccccc2C)C(=O)NC2CCCCC21 (stereo not given) | 2.48% (inactive) | 
CCOc1cc(C(=S)N2CCOCC2)ccc1O |  | 13.1 µM (active)

SMILES | activity change, negative = inhibition | Potency
O=C(NC1CCN(Cc2ccccc2)CC1)c1cc(Br)c(Br)[nH]1 |  | 11.7 µM (active)
O=[N+]([O-])c1ccc(N2CCN(c3ccc(F)cc3)CC2)cn1 | -10.5% (inactive) | 
CC1CCN(S(=O)(=O)c2ccc(S(=O)(=O)NCc3ccco3)cc2)CC1 | -27.6% (inactive) | 
CN(C1CCS(=O)(=O)C1)S(=O)(=O)c1ccc2ccccc2c1 (stereo not given) | 17.6% (inactive) | 
CCNC(=O)Nc1ccc(S(=O)(=O)Nc2cnc(C)nc2C)cc1 | -11% (inactive) | 
CCCCC(=O)Nc1c2c(nn1-c1ccc([N+](=O)[O-])cc1)CS(=O)(=O)C2 | 14.9% (inactive) | 
CCC(C(=O)NC1CCCCC1)N(C(=O)c1snc(C(N)=O)c1N)c1ccc(OC)cc1OC (stereo not given) | 5.62% (inactive) | 
Cc1ccc(NC(=O)CSc2nc(CSc3ccc(C)cc3)cc(=O)[nH]2)cc1 | -16.4% (inactive) | 
O=C1CCC([N+](=O)[O-])C(c2ccccc2Br)N1 (stereo not given) | -26.5% (inactive) | 
CN(CC(=O)Nc1ccc(F)cc1)CC(=O)Nc1ccc(Cl)c(S(=O)(=O)N2CCOCC2)c1 | -1.1% (inactive) | 
CCCCCc1c(C)nc(N2CCN(Cc3ccc4c(c3)OCO4)CC2)[nH]c1=O | -3.03% (inactive) | 
O=C(Nc1ccccc1N1CCOCC1)c1csc2c1CCCC2 |  | 10.4 µM (active)
O=C1OC(/C=C/c2ccccc2)=NC/1=C/c1ccco1 | 41.8% (inactive) | 
NS(=O)(=O)c1ccc(CCNC(=O)c2nc(CS(=O)(=O)c3ccc(Cl)cc3)no2)cc1 | 22.4% (inactive) | 
CC(C)(C)C1C/C(=C/c2ccco2)C(=O)/C(=C/c2ccco2)C1 (stereo not given) |  | 13.1 µM (active)
COc1ccc2[nH]c(C(=O)N/N=C/c3cc(OC)c(OC)c(OC)c3)cc2c1 |  | 5.86 µM (active)
Cc1ccc(S(=O)(=O)NCCSC(C)(C)C)cc1 | 38.2% (inactive) | 
CCOc1ccc(NC(=O)COc2ccc(S(=O)(=O)N3CCCC3)cc2)cc1 | -2.81% (inactive) | 
COC(=O)c1cc(OCC(=O)NC2CCCc3ccccc32)cc(C(=O)OC)c1 (stereo not given) | 4.97% (inactive) | 
CCOC(=O)NN1C(=O)c2ccccc2NC1c1cccc(O)c1 (stereo not given) | 18.3% (inactive) | 
Cn1c(CC(=O)Nc2ccc(F)cc2)nnc1SCC(=O)NC1CCCCC1 | -8.17% (inactive) | 
COc1cccc(-c2coc3cc4oc(=O)c(CC(=O)O)c(C)c4cc23)c1 | -4.33% (inactive) | 
CCc1ccccc1NC(=O)CSc1nnc(CCNC(=O)OC(C)(C)C)o1 | 14.6% (inactive) | 
O=C(CSCC(=O)Nc1cccc([N+](=O)[O-])c1)Nc1ccccc1 | -2.07% (inactive) | 
